In PubChem BioAssay (Tox21):
Where “and” joins values, the source holds several entries; their conditions need not be identical. Equal values may be shown once. Records with an inconclusive call do not appear. Entries that show only a call come without a potency. More than one record can exist for a structure, and the calls need not agree. Calls of active or inactive are those of the source. Unless noted, calls come from the whole dose curve.

What was measured:
[1] = Nuclear factor erythroid 2-related factor 2/antioxidant responsive element (Nrf2/ARE) small molecule agonists: qHTS cell viability counter screen in human keratinocytes (AID 1919968; active = well fitted curve in the direction sought with a large enough effect in the repeat runs; an effect the other way counts as inactive or inconclusive; note: nearly all actives have a fitted effect of over 55% in size)
Summary of the method: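 HaCaT ARE reporter line, 1,500 cells/well; 5 h settle, 37 C/5% CO2; cpd in DMSO pinned; 23 h exposure; CellTiter-Fluor, 1 h; fluorescence.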

[2] = Nuclear factor erythroid 2-related factor 2/antioxidant responsive element (Nrf2/ARE) small molecule agonists: luciferase reporter gene qHTS assay in human keratinocytes (AID 1919969); note: nearly all actives have a fitted effect of over 35% in size
[3] = molecular target: Gonadotropin-releasing hormone receptor (Homo sapiens) (UniProt P30968); experiment: Human gonadotropin-releasing hormone receptor (GnRHR) small molecule agonists, calcium flux assay in GnRHR-HEK293 cells (AID 1920063); note: nearly all actives have a fitted effect of over 35% in size
Summary of the method: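 GnRHR-HEK293, 1500 cells/well, 18 h 37 C/5% CO2; Ca dye 1 h 37 C; cpd pinned (DMSO), agonist mode; kinetic FL 480/540, 3 min, 1 s reads; 15 conc, n=3.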

[4] = molecular target: KiSS-1 receptor (Homo sapiens) (UniProt Q969F8); experiment: Human kisspeptin (KISS1R) small molecule agonists, calcium flux assay in KISS1R-HEK293 cells (AID 1920064; active = well fitted curve in the direction sought with a large enough effect in the repeat runs; an effect the other way counts as inactive or inconclusive)
Summary of the method: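 Stable human KISS1R HEK293 line; 18 h plating, 37 C/5% CO2; calcium dye 1 h 37 C; compound pin transfer; kinetic fluorescence Ex/Em 480/540, 3 min.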

[5] = G protein-coupled receptor (GPCR) small molecule agonists, calcium flux assay: HEK293 wild type cell line counter screen (AID 1920065)
Summary of the method: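 Kinetic fluorescence at Ex/Em 480/540, recorded every second over 3 min, served as the read-out after compound addition. Each compound was tested at 15 concentrations in triplicate on cells pre-loaded with calcium dye for 1 h.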

[6] = p53 small molecule agonists, cell-based qHTS assay with human liver microsomes (AID 1963577);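 note: p53 response element beta-lactamase reporter cells with liver microsomes plus NADPH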
Summary of the method: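 With metabolic activation: human liver microsomes (0.5 mg/mL final) plus NADPH (0.5 mg/mL final) added alongside compounds to p53RE-bla cells; 16 h 37 C exposure; beta-lactamase read by LiveBLAzer fluorescence.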

[7] = p53 small molecule agonists, cell-based qHTS assay with rat liver microsomes (AID 1963578)
Summary of the method: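 Metabolic activation by rat liver microsomes and NADPH, each 0.5 mg/mL final, added right after compounds to p53RE-bla reporter cells (4,000/well, plated 5 h earlier). 16 h at 37 C, then LiveBLAzer substrate for 2 h at room temperature in the dark; fluorescence read-out.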

[8] = p53 small molecule agonists, cell-based qHTS assay with human liver microsomes: qHTS cell viability counter screen (AID 1963579); note: nearly all actives have a fitted effect of over 45% in size; note: potency is the fitted concentration of half-maximal effect
Summary of the method: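 Metabolic activation used human liver microsomes and NADPH, both 0.5 mg/mL final, over 16 hours at 37 C on p53RE-bla cells (4,000/well). Cytotoxicity measured by CellTiter-Glo luminescence, 30 min at room temperature.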

[9] = p53 small molecule agonists, cell-based qHTS assay with rat liver microsomes: qHTS cell viability counter screen (AID 1963580); note: nearly all actives have a fitted effect of over 45% in size
Summary of the method: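 p53RE-bla HCT-116 cells (4,000/well) rested 5 h at 37 C, then given Tox21 compounds in DMSO with rat liver microsomes (0.5 mg/mL final) plus NADPH (0.5 mg/mL final) for 16 h at 37 C. Viability read by CellTiter-Glo luminescence after 30 min at room temperature.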

[10] = p53 small molecule agonists, cell-based qHTS assay: qHTS cell viability counter screen (AID 1963581); note: nearly all actives have a fitted effect of over 45% in size
Summary of the method: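 HCT-116 p53RE-bla cells, 4,000/well, plated 5 h before compound pin transfer; 16 h at 37 C; bla substrate 2 h RT; then CellTiter-Glo, 30 min RT, luminescence.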

[11] = p53 small molecule agonists, cell-based qHTS assay (AID 1963582; active = well fitted activation curve with a large enough effect in the signal ratio in the repeat runs, not every such curve was filed as active; the % refers to the signal ratio)
Summary of the method: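 Reporter line: p53RE-bla. Pre-incubation 5 h, 37 C, 5% CO2; compound (DMSO, pin tool) 16 h, 37 C; B/G FRET substrate 2 h RT; fluorescence intensity read.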

[12] = cAMP Responsive Elements (CRE) small molecule agonists, cell-based qHTS assay (AID 1963590)
Summary of the method: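 HEK 293T CRE-bla, 2,000 cells/well, 18 h preincubation 37 C/5% CO2; cpds (DMSO) pinned, 3 h; LiveBLAzer B/G FRET substrate, 2 h RT.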

[13] = cAMP Responsive Elements (CRE) small molecule antagonists, cell-based qHTS assay (AID 1963591; active = well fitted inhibition curve with a large enough effect in the signal ratio in the repeat runs, not every such curve was filed as active; the % refers to the signal ratio)
Summary of the method: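 Beta-lactamase reporter read by FRET substrate (LiveBLAzer B/G) after 2 h at room temperature. CRE-bla HEK293T cells had received compound plus 0.25 uM (final) NKH477 for 3 h at 37 °C.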

[14] = molecular target: Beta-2 adrenergic receptor (Homo sapiens) (UniProt P07550); experiment: Adrenergic beta2 receptor (ADRB2) small molecule antagonists, cell-based qHTS assay (AID 1963592); note: series mostly up to about 92 µM; nearly all actives have a fitted effect of over 50% in size
Summary of the method: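 Cells (CHO, stable ADRB2 overexpression) incubated 18-20hr at 37C; compounds added from DMSO; agonist mix (1nM isoproterenol, 100uM IBMX, 25uM Ro-20-1724) added; 0.5hr RT; d2-cAMP and anti-cAMP-cryptate added; 1hr RT; 665/615 nm read.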

[15] = molecular target: Beta-2 adrenergic receptor (Homo sapiens) (UniProt P07550); experiment: Adrenergic beta2 receptor (ADRB2) small molecule agonists, cell-based qHTS assay (AID 1963593);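 note: CHO cells stably overexpressing human ADRB2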
Summary of the method: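 CHO cells stably over-expressing ADRB2 were plated overnight at 37C, then dosed with compounds plus a stimulation mix containing 100uM IBMX and 25uM Ro-20-1724 for 0.5hr at room temperature. cAMP was measured by HTRF competition, 1hr.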

[16] = molecular target: D(2) dopamine receptor (Homo sapiens) (UniProt P14416); experiment: Dopamine D2 receptor (DRD2) small molecule agonists, cell-based qHTS assay (AID 1963594); note: nearly all actives have a fitted effect of over 35% in size
Summary of the method: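 HEK293 cells stably expressing DRD2 were cultured 24 h at 37 C, then given Ro20-1724 (0.1 mM final) and compounds for 10 min at room temperature. NKH477 (200nM) was then added for 30 min. cAMP was read by HTRF.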

[17] = molecular target: D(2) dopamine receptor (Homo sapiens) (UniProt P14416); experiment: Dopamine D2 receptor (DRD2) small molecule antagonists, cell-based qHTS assay (AID 1963595; active = well fitted inhibition curve with a large enough effect in the signal ratio in the repeat runs, with a control signal flat; the % refers to the signal ratio)
Summary of the method: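 DRD2-HEK293; 0.1 mM Ro20-1724; cpd 10 min RT; NKH477 200 nM + quinpirole 12 nM, 30 min RT; HTRF cAMP (cAMP-d2/anti-cAMP cryptate), 665/620 nm ratio after 1 h.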

[18] = molecular target: 5-hydroxytryptamine receptor 2A (Homo sapiens) (UniProt P28223); experiment: 5-hydroxytryptamine receptor 2A (HTR2A) small molecule agonists, cell-based qHTS assay (AID 1963587); note: nearly all actives have a fitted effect of over 30% in size
Summary of the method: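 HTR2A-CHO cells, plated 18 h at 37 C/5% CO2, dye-loaded 1 h at 37 C; compounds in DMSO added by pin tool (agonist mode). Intracellular calcium flux read as kinetic fluorescence on FDSS over 2 min at 1 s intervals.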

[19] = molecular target: Muscarinic acetylcholine receptor M1 (Homo sapiens) (UniProt P11229); experiment: Cholinergic receptor muscarinic 1 (CHRM1) small molecule agonists, cell-based qHTS assay (AID 1963589); note: nearly all actives have a fitted effect of over 35% in size
Summary of the method: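 Human M1 in stable CHO line; 18 h plating, 1 h dye load 37 C; cpd added (agonist mode); Ca2+ fluorescence kinetic read, 1 s intervals; 15 conc, 3 runs.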

Chain of 5-hydroxytryptamine receptor 2A (Homo sapiens) (P28223 whole entry, looked up): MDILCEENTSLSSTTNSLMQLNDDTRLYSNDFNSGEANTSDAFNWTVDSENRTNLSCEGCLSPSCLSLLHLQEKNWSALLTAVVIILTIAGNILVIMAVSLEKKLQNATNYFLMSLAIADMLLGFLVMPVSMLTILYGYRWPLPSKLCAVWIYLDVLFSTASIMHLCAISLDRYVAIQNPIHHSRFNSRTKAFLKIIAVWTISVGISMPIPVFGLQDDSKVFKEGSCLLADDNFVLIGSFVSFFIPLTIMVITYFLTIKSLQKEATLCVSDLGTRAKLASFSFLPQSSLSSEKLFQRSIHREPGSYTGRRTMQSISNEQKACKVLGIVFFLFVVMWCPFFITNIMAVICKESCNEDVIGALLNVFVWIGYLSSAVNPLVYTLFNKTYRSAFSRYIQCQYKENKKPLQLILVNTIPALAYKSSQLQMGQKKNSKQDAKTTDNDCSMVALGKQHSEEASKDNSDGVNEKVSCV
Chain of Muscarinic acetylcholine receptor M1 (Homo sapiens) (P11229 whole entry, looked up): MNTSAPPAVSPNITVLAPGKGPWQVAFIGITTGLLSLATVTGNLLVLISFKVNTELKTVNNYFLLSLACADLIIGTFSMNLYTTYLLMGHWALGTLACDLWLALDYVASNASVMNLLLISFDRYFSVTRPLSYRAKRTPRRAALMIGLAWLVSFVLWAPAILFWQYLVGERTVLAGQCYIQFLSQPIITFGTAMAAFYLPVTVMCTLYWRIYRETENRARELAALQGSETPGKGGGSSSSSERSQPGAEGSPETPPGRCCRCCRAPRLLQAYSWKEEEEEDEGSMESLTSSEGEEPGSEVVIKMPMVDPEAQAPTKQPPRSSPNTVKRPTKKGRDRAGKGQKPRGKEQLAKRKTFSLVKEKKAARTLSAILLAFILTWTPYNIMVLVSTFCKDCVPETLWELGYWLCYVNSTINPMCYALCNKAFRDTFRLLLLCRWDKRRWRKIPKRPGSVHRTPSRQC
Chain of KiSS-1 receptor (Homo sapiens) (Q969F8 whole entry, looked up): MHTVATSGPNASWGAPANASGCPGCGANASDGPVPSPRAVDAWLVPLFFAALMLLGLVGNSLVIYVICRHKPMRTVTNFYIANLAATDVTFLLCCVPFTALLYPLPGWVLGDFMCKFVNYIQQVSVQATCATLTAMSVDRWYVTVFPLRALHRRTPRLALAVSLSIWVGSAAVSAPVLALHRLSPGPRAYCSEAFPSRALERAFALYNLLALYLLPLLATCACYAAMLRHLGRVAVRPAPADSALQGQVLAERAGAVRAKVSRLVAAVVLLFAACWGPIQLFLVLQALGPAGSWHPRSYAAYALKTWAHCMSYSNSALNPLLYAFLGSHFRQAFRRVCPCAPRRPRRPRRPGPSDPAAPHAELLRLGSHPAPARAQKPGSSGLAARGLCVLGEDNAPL
Chain of Beta-2 adrenergic receptor (Homo sapiens) (P07550 whole entry, looked up): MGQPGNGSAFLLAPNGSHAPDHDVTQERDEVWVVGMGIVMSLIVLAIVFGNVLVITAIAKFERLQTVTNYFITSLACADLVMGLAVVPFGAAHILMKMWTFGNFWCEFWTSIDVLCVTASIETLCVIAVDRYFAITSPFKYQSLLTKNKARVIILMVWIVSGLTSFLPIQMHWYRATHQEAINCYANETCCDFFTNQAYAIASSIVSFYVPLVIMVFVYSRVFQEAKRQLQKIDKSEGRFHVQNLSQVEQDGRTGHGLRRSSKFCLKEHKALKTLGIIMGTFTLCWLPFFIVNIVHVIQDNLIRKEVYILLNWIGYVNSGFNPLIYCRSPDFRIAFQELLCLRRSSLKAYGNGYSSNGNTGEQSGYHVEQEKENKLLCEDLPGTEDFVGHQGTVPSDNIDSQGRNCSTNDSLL
Chain of D(2) dopamine receptor (Homo sapiens) (P14416 whole entry, looked up): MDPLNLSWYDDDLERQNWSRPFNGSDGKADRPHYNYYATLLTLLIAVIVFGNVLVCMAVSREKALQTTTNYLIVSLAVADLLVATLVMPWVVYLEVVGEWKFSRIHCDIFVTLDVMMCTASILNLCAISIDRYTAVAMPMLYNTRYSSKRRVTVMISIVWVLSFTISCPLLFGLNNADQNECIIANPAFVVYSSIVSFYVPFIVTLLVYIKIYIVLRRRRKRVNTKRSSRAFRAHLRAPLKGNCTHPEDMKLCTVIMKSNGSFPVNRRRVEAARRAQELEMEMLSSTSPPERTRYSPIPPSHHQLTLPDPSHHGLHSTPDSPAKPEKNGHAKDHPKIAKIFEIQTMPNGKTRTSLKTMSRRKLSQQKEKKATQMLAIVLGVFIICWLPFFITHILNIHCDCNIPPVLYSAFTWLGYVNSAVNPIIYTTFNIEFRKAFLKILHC
Chain of Gonadotropin-releasing hormone receptor (Homo sapiens) (P30968 whole entry, looked up): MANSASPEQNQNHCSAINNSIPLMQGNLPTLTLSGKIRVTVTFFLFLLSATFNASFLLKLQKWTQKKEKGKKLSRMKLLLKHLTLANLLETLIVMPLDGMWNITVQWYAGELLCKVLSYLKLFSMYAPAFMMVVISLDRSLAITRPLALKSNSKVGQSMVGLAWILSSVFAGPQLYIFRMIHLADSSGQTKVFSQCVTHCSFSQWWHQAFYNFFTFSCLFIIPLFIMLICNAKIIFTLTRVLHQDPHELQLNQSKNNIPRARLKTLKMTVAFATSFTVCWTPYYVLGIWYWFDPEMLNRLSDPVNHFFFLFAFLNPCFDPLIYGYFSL

Compound | Potency [1] | Potency [2] | Potency [3] | Potency [4] | Potency [5] | Potency [6] | Potency [7] | Potency [8] | Potency [9] | Potency [10] | Potency [11] | Potency [12] | Potency [13] | Potency [14] | Potency [15] | Potency [16] | Potency [17] | Potency [18] | Potency [19]
CCCc1cc(=O)[nH]c(=S)[nH]1 | inactive | inactive | inactive | inactive | inactive | inactive | inactive | inactive | inactive | inactive | inactive | inactive | inactive | inactive | inactive | inactive | inactive | – | –
CC1(C)O[C@@H]2C[C@H]3[C@@H]4CCC5=CC(=O)C=C[C@]5(C)[C@@]4(F)[C@@H](O)C[C@]3(C)[C@]2(C(=O)CO)O1 | inactive | inactive | inactive | inactive | inactive | inactive | inactive | inactive | inactive | inactive | inactive | inactive | inactive | inactive | – | inactive | inactive | – | –
CC/C(C)=N/O | inactive | inactive | inactive | inactive | inactive | inactive | inactive | inactive | inactive | inactive | inactive | inactive | inactive | – | inactive | inactive | inactive | inactive | inactive
COC(=O)c1ccc(O)cc1 | inactive | inactive | inactive | inactive | inactive | inactive | inactive | inactive | inactive | inactive | inactive | inactive | inactive | inactive | inactive | inactive | inactive | – | –
CC(=O)Nc1nnc(S(N)(=O)=O)s1 | inactive | inactive | inactive | inactive | inactive | inactive | inactive | inactive | inactive | inactive | inactive | inactive | inactive | inactive | inactive | inactive | inactive | – | –
O=C=NCCCCCCN=C=O | inactive | inactive | inactive | inactive | inactive | inactive | inactive | inactive | inactive | inactive | inactive | inactive | inactive | inactive | inactive | inactive | inactive | inactive | inactive
NNC(=O)c1ccncc1 | inactive | inactive | inactive | inactive | inactive | inactive | inactive | inactive | inactive | inactive | inactive | inactive | inactive | inactive | inactive | inactive | inactive | – | –
CN(N=O)C(=O)N[C@@H]1[C@@H](O)[C@H](O)[C@@H](CO)O[C@@H]1O | inactive | inactive | inactive | inactive | inactive | inactive | inactive | inactive | inactive | inactive | inactive | inactive | inactive | inactive | inactive | inactive | inactive | – | –
O=c1ccc2ccccc2o1 | inactive | inactive | inactive | inactive | inactive | inactive | inactive | inactive | inactive | inactive | inactive | inactive | inactive | inactive | inactive | inactive | inactive | – | –
C[C@](N)(Cc1ccc(O)c(O)c1)C(=O)O | inactive | inactive | inactive | inactive | inactive | inactive | inactive | inactive | inactive | inactive | inactive | inactive | inactive | inactive | – | inactive | inactive | – | –
Cc1cc(C)nc(NS(=O)(=O)c2ccc(N)cc2)n1 | inactive | inactive | inactive | inactive | inactive | inactive | inactive | inactive | inactive | inactive | inactive | inactive | inactive | inactive | inactive | inactive | inactive | – | –
C=C(C)C(=O)OCC(CC)(COC(=O)C(=C)C)COC(=O)C(=C)C | inactive | inactive | inactive | inactive | inactive | inactive | inactive | inactive | inactive | inactive | inactive | – | – | inactive | – | inactive | inactive | inactive | inactive
CC(C)(C#N)c1cc(Cn2cncn2)cc(C(C)(C)C#N)c1 | inactive | inactive | inactive | inactive | inactive | inactive | inactive | inactive | inactive | inactive | inactive | inactive | inactive | inactive | inactive | inactive | inactive | – | –
C[C@H]1C[C@H]2[C@@H]3CCC4=CC(=O)C=C[C@]4(C)[C@@]3(F)[C@@H](O)C[C@]2(C)[C@@]1(O)C(=O)CO | inactive | inactive | inactive | inactive | inactive | inactive | inactive | inactive and 793 nM (active) | inactive | inactive | inactive | inactive | inactive | inactive | inactive | inactive | inactive | – | –
O=C(O)Cc1ccccc1Nc1c(Cl)cccc1Cl | inactive | inactive | inactive | inactive | inactive | inactive | inactive | inactive | inactive | inactive | inactive | inactive | inactive | inactive | inactive | inactive | inactive | – | –
CCCNC(=O)NS(=O)(=O)c1ccc(Cl)cc1 | inactive | inactive | inactive | inactive | inactive | inactive | inactive | inactive | inactive | inactive | inactive | inactive | inactive | inactive | inactive | inactive | inactive | – | –
